Screening data as filed in PubChem.
An excerpt weighted towards active compounds, which were near 19% of everything screened.
HT1080NT lethal = kills 2HG-producing HT-1080-NT fibrosarcoma cells; Potency, µM (top dose mostly 46.1 µM), for the others: top-dose activity, negative = less viability, most hits filed as cytotoxic; 360,000 tested, 1.6% active; HT-1080-NT fibrosarcoma viability, CellTiter-Glo ATP luminescence, 48 h;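 further: NT is the 2HG producing partner of a matched IDH1 knockdown line; potency means the concentration at half of the fitted maximal effect; 0% = DMSO-treated cells and -100% = media-only wells without cells; nearly all actives have a fitted effect of over 55% in size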
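HT-1080-NT; 750 cells/well; 5% FBS RPMI; 48 h compound, 37 degrees C; CellTiter-Glo luminescence; curve fitting and curve-class assignment.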
HT1080 IDH1KD tx = toxicity to HT-1080 IDH1 knockdown cells (counter line) | HT-1080 IDH1 knockdown viability, ATP luminescence, 48 h | 360,000 tested, 2% active | Potency, µM (top dose mostly 46.1 µM), for the others: at the highest dose activity, negative = toxicity, usual class: cytotoxic;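 further: potency means the concentration at half of the fitted maximal effect; 0% = DMSO wells and -100% = cell-free medium wells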
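Using the IDH1-knockdown HT-1080 line run in the same batch and compound series as the NT line, viability after 48 h at 37 °C was determined by CellTiter-Glo luminescence and expressed as % activity.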
DT40 TDP1 no CPT = qHTS for Inhibitors of human tyrosyl-DNA phosphodiesterase 1 (TDP1): qHTS in cells in absence of CPT; DT40 Tdp1-/- hTDP1 cells, no CPT, ATP luminescence, 48 h; Potency, µM (series often up to 46.2 µM), for the others: at the highest dose activity change, negative = growth inhibition, most hits filed as inhibitors; 420,000 tested, 15% active; further: potency means the concentration at half of the fitted maximal effect; nearly all actives have a fitted effect of over 55% in size
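Cells were dispensed at 400 per well, compounds added by pin tool, plates incubated ≥48 hr at 37 °C, then CellTiter-Glo added for 30 min at room temperature before luminescence reading. Line: DT40 Tdp1-/- complemented with hTDP1; camptothecin omitted.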
TDP1 cell CPT = growth inhibition of DT40 Tdp1-/-;hTDP1 cells with camptothecin (screen for TDP1 inhibitors) | chicken DT40 Tdp1-/-;hTDP1 cells + 20 nM CPT, ATP luminescence, 48 h | Potency, µM (top dose mostly 46.2 µM), for the others: at the top dose activity change, negative = growth inhibition, hits mostly inhibitors | 420,000 tested, 12% active; further: potency means the concentration at half of the fitted maximal effect; nearly all actives have a fitted effect of over 55% in size
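Chicken DT40 Tdp1-/- cells complemented with human TDP1, 400 cells/well, exposed to compounds plus 20 nM camptothecin for at least 48 h at 37 C; viability read as ATP content by CellTiter-Glo luminescence.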
IL1B secr inh = blocks inflammasome-driven IL-1 beta release; THP-1 LPS/ATP IL-1B secretion, AlphaLISA, 16 h; stronger effect = lower value; 360,000 tested, 4.7% active; activity change, % at 57.5 µM; in the data active means activity change below about -50%; inconclusive means mostly about -30% to -49%
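Secreted IL-1B measured by AlphaLISA bead assay after 16 h compound exposure of THP-1 cells; compounds (final up to 57.5 uM) added 1 h before LPS (250 ng/mL) and ATP (1.25 mM) stimulation; lower signal means less secretion.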
The depositor's hits bear a star; u = inconclusive; x = no result given. Unless noted, the call rests on the fitted dose curve; in most records, active means well fitted curve in the direction sought with a large enough effect; inconclusive means small, poorly fitted or top-dose-only effect, or another doubt; inactive means no such curve, though single readings can be large; an effect the other way counts as inactive or inconclusive. Unless noted, on the % scale 0 is the no-effect control and ±100 the full control effect.

SMILES	HT1080NT lethal	HT1080 IDH1KD tx	DT40 TDP1 no CPT	TDP1 cell CPT	IL1B secr inh
CCOc1ccc(N(CC(=O)NCc2ccccc2C)S(C)(=O)=O)cc1	1%	-9%	-6%	-13%	-20
COc1ccc2c(C)cc(N3CCCCCC3)nc2c1	-9%	-23%	u	u	-67*
O=C(NCc1ccccn1)c1nn(-c2ccccc2F)nc1CO	x	x	-16%	u	x
Cc1cccc(OCC(=O)Nc2ccc(N3CCN(C(=O)c4ccccc4)CC3)cc2)c1	2%	5%	15µM*	u	-68*
COc1cc([C@@H]2c3cc4c(cc3C(OC3OC5COC(C)OC5C(O)C3O)C3COC(=O)[C@@H]32)OCO4)cc(OC)c1O (some centres not stated)	x	x	0.21µM*	0.19µM*	x
FC(F)(F)c1ccc(/C=N/NC(=S)NC2CCCCC2)cc1	-19%	-26%	5.8µM*	u	2
S=C(Nc1ccccc1)Nc1ccc(Cl)cn1	20%	-21%	5.8µM*	23µM*	0
COc1ccc([C@H]2[C@H]3C=CC[C@@H](C)[C@@H]3C(=O)N2Cc2ccccc2)cc1Cl	-26%	-2%	16µM*	u	46
C#CCN(C[C@H]1[C@H](OC(=O)NCc2ccco2)[C@H](OC(=O)NCc2ccco2)C[C@H]2C(=O)N(c3ccccc3)C(=O)[C@@H]12)S(=O)(=O)c1ccc(C)cc1	0%	16%	u	2%	-8
CCCCC(c1nc2ccccc2[nH]1)n1c(-c2ccccc2)nc2cc(C)c(C)cc21 (configuration not stated)	20%	18%	23µM*	15µM*	0
COc1ccc(OCC(O)CNCCOc2ccccc2OC)c(C(C)(C)C)c1 (configuration not stated)	-28%	-13%	9.2µM*	10µM*	-73*
CC(OC(=O)CN1C(=O)C2C3C=CC(C4CC34)C2C1=O)C(=O)c1ccccc1 (configuration not stated)	18%	13%	-15%	-12%	12
CCOC(=O)c1c2c(n3ccccc13)C(=O)c1ccccc1C2=O	x	x	10µM*	10µM*	x
CCOC(=O)c1c(-c2ccc(OC)c(OC)c2)csc1NC(=O)c1ccc(C)cc1	x	x	-18%	-18%	x
OCc1ccc(-c2cncc3nccn23)cc1	u	6%	-19%	1%	-7
COc1ccc(C(=O)c2oc3ccccc3c2NC(=O)COc2c(C)cc(C)cc2C)cc1	x	x	-7%	-22%	x
Cc1ccc(-n2ncc3c(NCCO)ncnc32)cc1Cl	x	x	-13%	-19%	x
O=C(NCCN1CCOCC1)c1ccc(F)cc1	0%	-2%	-7%	-2%	-4
Cc1ccc([N+](=O)[O-])cc1NC(=O)CSc1nnc(C)n1CC1CCCO1 (configuration not stated)	-3%	3%	-3%	1%	6
CC1(C(=O)NCc2ccccc2)CSCC(=O)N1CCOc1ccccc1 (configuration not stated)	-12%	-7%	-24%	-26%	-11
Nc1ccc(Nc2ccncc2)cc1	8%	7%	-3%	5%	-11
CCC(CC)C(=O)Nc1nnc(SCC(=O)N2CCN(c3ccccc3OC)CC2)s1	-11%	-9%	21µM*	21µM*	-15
COc1ccc(C(C(=O)NC(C)(C)C)n2c(COc3ccc(C)cc3)nc3ccccc32)cc1 (configuration not stated)	u	u	u	18µM*	-26
CCC(=O)c1ccc(OCC(=O)NCCC2=CCCCC2)c(OC)c1	9%	0%	u	u	7
Oc1cccc(-c2nc3ccc4ccccc4c3c3c2CCC3)c1	u	u	21µM*	u	0
SMILES	HT1080NT lethal	HT1080 IDH1KD tx	DT40 TDP1 no CPT	TDP1 cell CPT	IL1B secr inh
O=C(c1ccc2c(c1)N(Cc1cccc(Cl)c1)C(=O)c1ccccc1S2)N1CCOCC1	x	x	u	18µM*	x
CCOC(=O)C1(Cc2ccc(OC)cc2)CCN(C(=O)CCc2cccnc2)CC1	-3%	-1%	u	0%	-21
CC(C)(C)c1csc(N/N=C/c2cccnc2)n1	0%	-16%	1%	21%	-99*
Cc1ccc(Cl)cc1N1CCN(C(=O)C(C)n2ncn3cccc3c2=O)CC1 (configuration not stated)	3%	-4%	23µM*	18µM*	-23
Cc1[nH]c(=O)[nH]c1C(=O)CCCCC(=O)O	15%	16%	1%	-4%	-95*
O=C(COC(=O)c1ccc(NS(=O)(=O)c2cccs2)cc1)NCc1ccco1	9.2µM*	8.2µM*	2.9µM*	4.1µM*	8
NC(=O)c1cc([N+](=O)[O-])ccc1NCc1cnccn1	5%	5%	-1%	-20%	0
O=C(COc1ccc(/C=N/NC(=O)c2cc3ccccc3o2)cc1Br)Nc1ccccc1	-25%	-2%	18µM*	18µM*	-117*
COc1cc(Br)c(C(=O)c2nccc3cc(OC)c(OC)cc23)cc1OC	u	-15%	18µM*	23µM*	10
COc1ccc(CCNCC(C)c2ccccc2)cc1 (configuration not stated)	15%	0%	-20%	-10%	-7
COc1ccccc1CN1CC(C(=O)N(C)CCc2nc3ccc(F)cc3[nH]2)CCC1=O (configuration not stated)	4%	4%	1%	2%	0
CCc1cc(C(=O)N2CCCC(CNC(=O)c3ccc(-c4ccccc4)cc3)C2)no1 (configuration not stated)	1%	0%	16µM*	u	-23
CNC(=S)NNC(=O)CCn1nc(C)c(Br)c1C	11µM*	16µM*	u	u	0
